In PubChem BioAssay:
Calls of active or inactive are those of the source.

Key:
[1] = optical density shifts of acrAB sulA E. coli – strain DRC41, OD650, 48 h, E. coli filamentation inducer project, primary screen (AID 1152); details: higher = more signal, called active from +8 up or from −8 down;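 note: E. coli MC1000 strain DRC41 lacking acrAB efflux pump and sulA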
[2] = probe aLefty1 binding on compound microarray – biochemical, small-molecule microarray, 635/667 nm fluorescence, primary screen (AID 1153); details: higher = more signal;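 note: score merges spot fluorescence with signal-to-noise ratio from the scanned slide images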
[3] = plasmodial surface anion channel blockers, osmotic lysis – cell-based, P. falciparum Indochina, OD700, 1 h, primary screen (AID 1154); details: P. falciparum Indochina infected RBC osmotic lysis, higher = more signal, called active from +8 up or from −8 down
[4] = plasmodial surface anion channel blockers, osmotic lysis – cell-based, P. falciparum Indochina, OD700, 2 h, primary screen (AID 1155);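 note: lysis reports solute entry through the parasite surface anion channel PSAC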; details: P. falciparum Indochina infected erythrocytes, higher = more signal, called active from +8 up or from −8 down
[5] = changes in parasitized red cell lysis, either direction – P. falciparum Indochina, OD700, 3 h, PSAC antagonist project, primary screen (AID 1156); details: P. falciparum-infected erythrocytes, osmotic lysis, higher = more signal, called active from +8 up or from −8 down
[6] = plasmodial surface anion channel blockers, osmotic lysis – cell-based, P. falciparum Indochina, OD700, 18 h, primary screen (AID 1157); details: P. falciparum Indochina infected erythrocytes, osmotic lysis OD700, 18 h; higher = more signal, called active from +8 up or from −8 down
[7] = S6 kinase pathway phospho-S6 level changes – cell-based, A549, cytoblot, luminescence, serum-stimulated, primary screen (AID 1158); details: 5 h, higher = more signal;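 note: serum-stimulated A549 lung adenocarcinoma cells; signal is phosphorylated S6 detected by cytoblot immunostaining with HRP secondary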
[8] = target: NADPH oxidase 2 (Homo sapiens) (UniProt P04839); test: compounds shifting NOX2 Amplex Red fluorescence – cell-based, HEK293-NOX2, PMA-stimulated, NOX inhibitor project, primary screen (AID 1159); details: 45 min, higher = more signal, called active from +8 up or from −8 down; note: test concentration not given here
Sequence of NADPH oxidase 2 (Homo sapiens) (P04839 whole entry, looked up): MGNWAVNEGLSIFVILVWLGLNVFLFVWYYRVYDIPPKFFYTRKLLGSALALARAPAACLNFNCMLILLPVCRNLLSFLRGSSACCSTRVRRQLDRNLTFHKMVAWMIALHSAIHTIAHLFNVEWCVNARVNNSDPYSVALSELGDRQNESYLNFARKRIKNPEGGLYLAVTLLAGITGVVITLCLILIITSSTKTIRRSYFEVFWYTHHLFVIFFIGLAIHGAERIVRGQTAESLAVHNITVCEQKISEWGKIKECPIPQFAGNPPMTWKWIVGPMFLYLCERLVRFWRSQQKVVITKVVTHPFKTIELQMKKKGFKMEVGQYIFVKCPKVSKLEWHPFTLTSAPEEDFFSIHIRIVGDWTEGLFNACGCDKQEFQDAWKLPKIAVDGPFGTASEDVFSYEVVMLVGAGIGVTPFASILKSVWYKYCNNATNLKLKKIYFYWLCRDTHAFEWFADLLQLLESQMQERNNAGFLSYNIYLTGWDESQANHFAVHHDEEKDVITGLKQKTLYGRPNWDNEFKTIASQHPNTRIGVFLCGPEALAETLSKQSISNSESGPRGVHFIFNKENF

[9] = target: NADPH oxidase 4 (Homo sapiens) (UniProt Q9NPH5); test: compounds shifting NOX4 Amplex Red fluorescence – cell-based, HEK293-NOX4, tetracycline-induced, NOX inhibitor project, primary screen (AID 1160); details: HEK293-NOX4, Amplex Red H2O2 fluorescence, 45 min; higher = more signal, called active from +8 up or from −8 down
Sequence of NADPH oxidase 4 (Homo sapiens) (Q9NPH5 whole entry, looked up): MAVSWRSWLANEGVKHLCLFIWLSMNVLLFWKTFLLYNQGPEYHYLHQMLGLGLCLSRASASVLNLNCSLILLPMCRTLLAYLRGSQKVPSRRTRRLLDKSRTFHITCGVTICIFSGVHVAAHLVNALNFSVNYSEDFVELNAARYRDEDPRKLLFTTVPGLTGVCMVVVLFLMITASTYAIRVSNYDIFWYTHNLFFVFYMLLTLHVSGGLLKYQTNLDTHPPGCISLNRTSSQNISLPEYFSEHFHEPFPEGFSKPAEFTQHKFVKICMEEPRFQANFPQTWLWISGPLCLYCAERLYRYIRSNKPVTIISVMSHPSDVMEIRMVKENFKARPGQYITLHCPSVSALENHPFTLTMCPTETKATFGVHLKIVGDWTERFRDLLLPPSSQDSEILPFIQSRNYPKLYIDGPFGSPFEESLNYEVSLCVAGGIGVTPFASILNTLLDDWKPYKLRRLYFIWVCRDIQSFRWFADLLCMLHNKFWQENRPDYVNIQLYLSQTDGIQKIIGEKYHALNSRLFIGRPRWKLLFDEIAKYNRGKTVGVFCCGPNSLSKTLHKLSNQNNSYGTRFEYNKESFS

[10] = target: NADPH oxidase 5 (Homo sapiens) (UniProt Q96PH1); test: compounds shifting NOX5 Amplex Red fluorescence – cell-based, HEK293-NOX5, NOX inhibitor project, primary screen (AID 1161); details: HEK293-NOX5, ionomycin, 45 min, higher = more signal
Sequence of NADPH oxidase 5 (Homo sapiens) (Q96PH1 whole entry, looked up): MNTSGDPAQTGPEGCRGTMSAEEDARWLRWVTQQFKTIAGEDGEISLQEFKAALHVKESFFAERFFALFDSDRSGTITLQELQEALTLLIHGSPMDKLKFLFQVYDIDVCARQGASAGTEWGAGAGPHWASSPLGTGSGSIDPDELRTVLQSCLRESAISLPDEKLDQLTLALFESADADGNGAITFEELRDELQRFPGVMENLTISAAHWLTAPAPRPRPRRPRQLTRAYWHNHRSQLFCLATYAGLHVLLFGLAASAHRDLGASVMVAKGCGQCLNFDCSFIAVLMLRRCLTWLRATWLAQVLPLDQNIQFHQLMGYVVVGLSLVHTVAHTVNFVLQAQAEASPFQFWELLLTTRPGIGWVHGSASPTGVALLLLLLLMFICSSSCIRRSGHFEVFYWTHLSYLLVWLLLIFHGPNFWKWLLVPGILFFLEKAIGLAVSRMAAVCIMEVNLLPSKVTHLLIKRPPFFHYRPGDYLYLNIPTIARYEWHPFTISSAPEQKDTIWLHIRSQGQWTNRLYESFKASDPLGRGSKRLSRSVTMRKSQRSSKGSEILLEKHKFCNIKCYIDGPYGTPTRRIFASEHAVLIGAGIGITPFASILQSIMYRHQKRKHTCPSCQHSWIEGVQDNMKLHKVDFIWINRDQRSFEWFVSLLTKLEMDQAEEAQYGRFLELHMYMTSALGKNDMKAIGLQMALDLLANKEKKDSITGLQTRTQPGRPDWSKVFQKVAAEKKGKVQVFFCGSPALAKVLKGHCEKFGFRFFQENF

| Structure (SMILES) | z-score [1] | composite z-score [2] | z-score [3] | z-score [4] | z-score [5] | z-score [6] | z-score [7] | z-score [8] | z-score [9] | z-score [10] |
| --- | --- | --- | --- | --- | --- | --- | --- | --- | --- | --- |
| CC(C)=C1C(=O)C(c2ccccc2)=C2CN3C(=O)N(CCc4ccccc4)C(=O)[C@]3(Cc3ccc(C(F)(F)F)cc3)[C@H]21 | -2.19 (inactive) | 0.522 | 22.3 (active) | 5.86 (inactive) | 0.511 (inactive) | 1.21 (inactive) | -0.558 | -0.12 (inactive) | -1.21 (inactive) | -0.226 |
| NCCCCCCNC(=O)[C@@H]1C[C@@H]2C(=O)N[C@@H](CCCCN)C(=O)N2[C@@H]1c1ccc(O)cc1 | 0.264 (inactive) | 0.614 | 1.11 (inactive) | -1.03 (inactive) | -2.05 (inactive) | -1.85 (inactive) | 0.0189 | -1.77 (inactive) | -1.06 (inactive) | -3.51 |
| O=C(NCCN1CCOCC1)[C@@H]1c2ccccc2C(=O)N(C2Cc3ccccc3C2)[C@H]1c1ccc(CO)cc1 | 2.03 (inactive) | -0.0292 | 3.11 (inactive) | -0.0966 (inactive) | -0.056 (inactive) | 0.0832 (inactive) | 1.31 | 0.182 (inactive) | 0.855 (inactive) | -0.0278 |
| C=C(COC)/C(=C/C[C@H](OC(=O)c1ccncc1)c1ccccc1OCCO)c1cc(C(=O)OC)ccc1OC | -0.604 (inactive) | 0.307 | 14 (active) | 2.43 (inactive) | 2.72 (inactive) | 0.773 (inactive) | 0.0976 | -1.21 (inactive) | 0.0788 (inactive) | -1.62 |
| COCCOC(=O)N1C(=O)[C@@]2(c3cc(C#CC4(O)CCCCCC4)ccc31)[C@H](c1ccc(O)cc1)N1[C@H](c3ccccc3)[C@H](c3ccccc3)OC(=O)[C@H]1[C@@H]2C(=O)N1CCN(c2ncccn2)CC1 | -0.533 (inactive) | 0.477 | 0.138 (inactive) | 0.525 (inactive) | -0.166 (inactive) | -0.0236 (inactive) | 0.159 | 1.54 (inactive) | 0.996 (inactive) | 1.11 |
| COC(=O)C1=CC(CCCO)=CC(c2ccc(CN3CCCC3)cc2)N(Cc2cccc(OC(F)(F)F)c2)C=C1C(=O)OC (stereo not given) | -0.418 (inactive) | 0.241 | 0.119 (inactive) | -0.984 (inactive) | 0.456 (inactive) | -2.27 (inactive) | 1.38 | 0.439 (inactive) | -0.351 (inactive) | 0.628 |
| COC(=O)[C@@]1(Cc2ccc(OC)cc2)[C@H]2c3cc(C(=O)N4CCCC4)n(CCc4c[nH]c5ccc(OC)cc45)c3C[C@H]2CN1C(=O)c1ccccc1 | -1.61 (inactive) | 0.894 | 4.25 (inactive) | 0.71 (inactive) | 1.42 (inactive) | 1.57 (inactive) | 0.0592 | 0.547 (inactive) | 1.14 (inactive) | 1.38 |
| C[N+](C)(C)CCCCCCNC(=O)[C@@H]1C[C@@H]2C(=O)N3CCC[C@H]3C(=O)N2[C@@H]1c1ccc(O)cc1 | 0.524 (inactive) | -0.021 | 1.55 (inactive) | -0.15 (inactive) | -0.72 (inactive) | -0.117 (inactive) | -0.196 | -0.425 (inactive) | 0.375 (inactive) | -0.233 |
| COC(=O)C1=CC(CCCO)=CC(c2cccs2)N(C)C=C1C(=O)OC (stereo not given) | -0.35 (inactive) | 0.147 | 2.47 (inactive) | 0.596 (inactive) | 0.148 (inactive) | 0.426 (inactive) | -0.481 | 0.467 (inactive) | -1.36 (inactive) | 0.931 |
| COc1ccc([Si](C)(C)[C@@H]2[C@@H](CC(=O)N(CCO)Cc3ccccc3)O[C@]3(C(=O)N(Cc4cccc(N5CCCCC5=O)c4)c4ccccc43)[C@H]2C)cc1 | 0.152 (inactive) | 0.527 | 4.33 (inactive) | 1.85 (inactive) | 0.422 (inactive) | 1.14 (inactive) | 1.19 | 0.609 (inactive) | 1.28 (inactive) | 3.58 |
| CC(C)C(O)C1C=CC2C(=O)N(c3ccccc3)C(=O)C2N1Nc1ccccc1 (stereo not given) | -0.471 (inactive) | -0.0163 | 1.2 (inactive) | -0.4 (inactive) | 1.33 (inactive) | -0.741 (inactive) | 0.325 | -3.32 (inactive) | -4.05 (inactive) | -6.43 |
| O=C(Cc1ccccc1)[C@H]1C2C=CCCC(c3ccccc3)=C2CN1Cc1ccccc1 (stereo not given in full) | 2.46 (inactive) | -0.151 | 0.567 (inactive) | 0.186 (inactive) | 0.879 (inactive) | 0.06 (inactive) | -0.0984 | -0.534 (inactive) | 0.773 (inactive) | 1.13 |
| CCC#CCN(Cc1ccccc1Br)[C@H](/C=C/C1CC1)[C@@H](O)Cc1ccccc1 | 2.06 (inactive) | -0.13 | -0.224 (inactive) | -0.834 (inactive) | -0.239 (inactive) | -1.53 (inactive) | 1.62 | 0.214 (inactive) | 1.07 (inactive) | -1.2 |
